From PubChem
A selection: hits, their analogues and other compounds. The true share with any hit is near 3.9%.
GALK inh = qHTS Assay for Inhibitors of Human Galactokinase (GALK); P51570; Potency, µM (top dose mostly 57.5 µM), inactives show top-dose activity change, negative = inhibition, most hits filed as inhibitors; Purified GALK, Kinase-Glo residual ATP luminescence; 270,000 tested, 0.007% active; note: potency is the fitted concentration of half-maximal effect; % is set by controls: 0 for no effect and ±100 for the full control effect
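Kinase-Glo Plus luminescence measured ATP left after a 1 h room-temperature reaction. The reaction used 5 nM GALK, 100 uM galactose and 35 uM ATP at pH 8.0 (20 mM HEPES, 5 mM MgCl2, 60 mM NaCl, 1 mM DTT, 0.01% BSA).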
D1 antag = Antagonist of Human D 1 Dopamine Receptor: qHTS; D(1A) dopamine receptor (Homo sapiens), P21728; HEK293 TREx D1 cells, calcium flux, dopamine EC80; stronger effect = lower value; activity change, negative = inhibition, % at 10 µM; 360,000 tested, 3.2% active; AID 504652, 2011; in the data active = activity change below about -30%; note: % is set by controls: 0 for no effect and ±100 for the full control effect
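Using tetracycline-induced force-coupled D1 Hek293 cells and a calcium dye, signals were followed for 180 s after compound, then for 180 s after EC80 dopamine, to detect inhibitors.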
USP2a inh = qHTS Assay for Inhibitors of Ubiquitin-specific Protease USP2a Using CHOP2 as the Reporter; USP2 core, Ub-CHOP2 coupled fluorogenic reporter, 485/531; Potency, µM (titrated, usually from 38.3 µM), for inactives: top-dose activity change, negative = inhibition, most hits filed as inhibitors; 330,000 tested, 0.01% active; AID 463254, 2010;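 note: potency is the fitted concentration of half-maximal effect; plate controls were DMSO wells for no effect and full inhibition by NEM control for full effect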
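USP2 core (10nM final) preincubated 30min RT with compound in 20mM Tris-HCl pH 8.0, 2mM CaCl2, 2mM beta-mercaptoethanol, 0.05% CHAPS; 25nM Ub-CHOP2 plus 25nM reporter substrate added, fluorescence (Ex485/Em531) read after 60min.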
D1 ag = Allosteric Agonists of the Human D1 Dopamine Receptor: qHTS | D(1A) dopamine receptor (Homo sapiens), P21728 | HEK293 T-REx D1 cells, calcium flux, agonist mode | activation, % at 2 µM | 360,000 tested, 1% active | AID 504660, 2011; in the data active = activation above about 30%; note: 0% is about no effect
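Tetracycline-induced HEK293 TREx D1 cells, force-coupled to calcium signalling, were dye-loaded with a no-wash calcium kit. Compound was pin-added after a 10 s baseline. Fluorescence was read kinetically at 1 cycle/s for 180 s, with calcium rises flagged as agonism.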
D1 potentiator = Potentiators of Human D1 Dopamine Receptor: qHTS. HEK293 TREx D1 cells, calcium flux, dopamine EC20 potentiation. potentiation, % at 10 µM. 360,000 tested, 0.036% active. AID 504651, 2011; in the data active = potentiation above about 30%; note: 0% is about no effect
Eya2 inh = qHTS Assay for Inhibitors of the Phosphatase Activity of Eya2 | 330,000 tested, 0.006% active | Potency, µM (series often up to 76.9 µM), for the others: top-dose activity, negative = inhibition, usual class: inhibitors | Protein phosphatase EYA2 (Homo sapiens), O00167 | recombinant Eya2, OMFP fluorescence dephosphorylation (OMFP is methylfluorescein phosphate) | AID 488837, 2010; note: potency is the fitted concentration of half-maximal effect; % is set by controls: 0 for no effect and ±100 for the full control effect
Target sequence (O00167 whole entry, looked up): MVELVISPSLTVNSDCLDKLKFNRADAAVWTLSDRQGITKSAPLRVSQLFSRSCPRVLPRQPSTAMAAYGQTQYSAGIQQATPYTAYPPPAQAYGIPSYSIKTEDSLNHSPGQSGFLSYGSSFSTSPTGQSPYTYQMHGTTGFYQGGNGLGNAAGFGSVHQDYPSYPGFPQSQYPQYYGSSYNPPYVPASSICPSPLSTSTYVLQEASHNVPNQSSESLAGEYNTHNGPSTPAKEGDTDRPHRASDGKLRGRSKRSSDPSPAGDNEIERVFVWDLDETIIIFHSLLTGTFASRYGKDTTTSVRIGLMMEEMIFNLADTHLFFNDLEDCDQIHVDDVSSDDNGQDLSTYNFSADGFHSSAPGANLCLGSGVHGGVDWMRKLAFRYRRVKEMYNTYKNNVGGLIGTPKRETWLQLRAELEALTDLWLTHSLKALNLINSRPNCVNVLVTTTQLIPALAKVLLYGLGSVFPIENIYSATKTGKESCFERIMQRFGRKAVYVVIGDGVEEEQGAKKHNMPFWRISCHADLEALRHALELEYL
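Eya2 (0.2 uM) preincubated 10 min at ambient with compound, then OMFP substrate added at 50 uM; 10 min reaction in 50 mM HEPES pH 7.5, 50 mM NaCl, 5 uM MgCl2, 0.05% BSA, 1 mM DTT. Fluorescence read at Ex 485/Em 525 nm.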
* = called active by the depositor. Unless noted, calls come from the whole dose curve; as a rule, active = well fitted inhibition curve with a large enough effect; inconclusive = small, poorly fitted or top-dose-only effect, or effect the other way; inactive = flat fitted curve, though single readings scatter.

Results for CCN(c1ccccc1)S(=O)(=O)c1ccc(OC)c(NC(=O)CNCCc2ccccc2)c1 ?
GALK inh: 0.5%; D1 antag: -33.4*; USP2a inh: -4.0%; D1 ag: 22.5; D1 potentiator: -13.3; Eya2 inh: -14.9%

What do the screens show for `CC(=O)N/N=C/c1cc(C(C)(C)C)cc(/C=N/NC(C)=O)c1O`?
GALK inh: 4.3%; D1 antag: -9.5; USP2a inh: inconclusive; D1 ag: 35.9*; D1 potentiator: 8.0; Eya2 inh: 7.0%

How did O=c1c2nnn(-c3ccccc3)c2ncn1C/C=C/c1ccccc1 do in these assays?
GALK inh: -0.4%; D1 antag: 9.3; USP2a inh: -0.4%; D1 ag: 2.9; D1 potentiator: -7.0; Eya2 inh: -4.5%

Results for CCC(C(=O)NC(C)c1ccccc1)C(=O)NC(C)c1ccccc1 (configuration not stated) ?
GALK inh: 6.2%; D1 antag: -7.8; USP2a inh: -1.4%; D1 ag: 5.2; D1 potentiator: -4.2; Eya2 inh: -1.7%

How did CCCCOC(=O)c1ccc(O)cc1 do in these assays?
D1 antag: 6.6; USP2a inh: 0.3%; D1 ag: -4.1; D1 potentiator: -3.1; Eya2 inh: 3.2%

Results for Cc1ccc(-c2onc(C)c2C)cc1S(=O)(=O)N1CCC(C)CC1 ?
D1 antag: -0.8; D1 ag: 9.4; D1 potentiator: -4.2

What do the screens show for `CCCCOC(=O)c1ccc(NC2=NS(=O)(=O)c3ccccc32)cc1`?
D1 antag: -43.4*; D1 ag: 1.5; D1 potentiator: -2.9

Results for Cc1coc2cc3oc(=O)c4c(c3cc12)CCCC4 ?
GALK inh: -1.0%; D1 antag: -45.3*; USP2a inh: 1.8%; D1 ag: 0.7; D1 potentiator: -0.1; Eya2 inh: 2.7%

How did COc1ccc(C)c2sc(N3CCN(C(=O)c4ccco4)CC3)nc12 do in these assays?
D1 ag: -4.1; D1 potentiator: 2.4

What do the screens show for `CSc1ccc(S(=O)(=O)NCC(=O)OCC(=O)N(Cc2ccccc2)C(C)C)cc1[N+](=O)[O-]`?
D1 antag: -35.2*; USP2a inh: -0.7%; D1 ag: -0.3; D1 potentiator: -9.8; Eya2 inh: 3.0%

Results for Cc1cccc(C)c1NC(=O)COC(=O)c1c2c(nc3ccccc13)/C(=C\c1ccc3c(c1)OCO3)CCC2 ?
GALK inh: -0.2%; D1 antag: -33.5*; USP2a inh: 0.6%; D1 ag: 94.5*; D1 potentiator: -4.6; Eya2 inh: -6.5%

What do the screens show for `COc1ccc(N=Cc2c(O)c3ccccc3n2C(C)=O)cc1`?
GALK inh: -1.3%; D1 antag: -21.7; USP2a inh: 9.4%; D1 ag: 119.5*; D1 potentiator: -9.6; Eya2 inh: 12.1%

How did Cc1cccc(C)c1NC(=O)N1CCN(c2nc3ccccc3s2)CC1 do in these assays?
GALK inh: 0.3%; D1 antag: -1.0; USP2a inh: 4.9%; D1 ag: 8.4; D1 potentiator: -5.4; Eya2 inh: -1.3%

What do the screens show for `Cc1c(CNC(=O)C2CCC(=O)N(CCc3ccccc3)C2)cnn1C` (configuration not stated)?
GALK inh: 3.1%; D1 antag: -32.6*; USP2a inh: -3.5%; D1 ag: 3.6; D1 potentiator: 1.9; Eya2 inh: -2.3%

How did CN(CCCNC(=O)CCC(=O)N1CCOc2ccc(Cl)cc21)Cc1ccccc1 do in these assays?
D1 antag: -30.9*; USP2a inh: 0.4%; D1 ag: 6.3; D1 potentiator: -14.1; Eya2 inh: 8.2%

What do the screens show for `O=C(Cn1nc(-c2ccc(Cl)cc2)ccc1=O)NCCc1ccccc1`?
D1 antag: -18.6; D1 ag: -3.9; D1 potentiator: -1.2

What do the screens show for `CCc1cccc2c(C(=O)C(NCCOC)c3ccccc3)c[nH]c12` (configuration not stated)?
GALK inh: -1.3%; D1 antag: -16.8; USP2a inh: 3.1%; D1 ag: 14.3; D1 potentiator: -5.5; Eya2 inh: -5.1%

Results for Cc1ccc(NC(=O)CN(C)S(=O)(=O)c2ccc3nc(C)sc3c2)c(C)c1 ?
D1 antag: 7.5; D1 ag: 1.9; D1 potentiator: -1.2

Results for Cc1cccc(C(=O)OCc2cc(=O)n3nc(C4CC4)sc3n2)c1 ?
D1 antag: -30.7*; D1 ag: 8.1; D1 potentiator: -6.5

What do the screens show for `COCCc1nn2c(=O)cc(COC(=O)c3ccc(C(C)(C)C)cc3)nc2s1`?
D1 antag: 6.2; D1 ag: 17.1; D1 potentiator: 2.0

What do the screens show for `Cc1ccc(CSCCC(=O)N2CCN(c3ccc(F)cc3)CC2)cc1`?
D1 antag: -6.1; D1 ag: -4.3; D1 potentiator: -0.5

Results for O=C(CCN1C(=O)/C(=C\c2cccs2)SC1=S)Nc1ccc(C(=O)O)cc1 ?
GALK inh: -4.4%; D1 antag: -6.7; USP2a inh: 2.3%; D1 ag: 3.0; D1 potentiator: -1.1; Eya2 inh: -21.7%

How did CC(=O)OCc1cc(=O)n2nc(C3CCCCC3)sc2n1 do in these assays?
D1 antag: -6.5; D1 ag: 1.9; D1 potentiator: -3.2

Results for COc1ccccc1N1CCN(C(=O)CCc2c[nH]c3ccccc23)CC1 ?
GALK inh: 0.0%; D1 antag: -38.4*; USP2a inh: 1.5%; D1 ag: 3.4; D1 potentiator: 0.2; Eya2 inh: 15.6%

Results for C=CCn1c(SC(C)CC)nc(O)cc1=O (configuration not stated) ?
GALK inh: 1.8%; D1 antag: -28.5; USP2a inh: 2.0%; D1 ag: 140.1*; D1 potentiator: 5.7; Eya2 inh: 7.6%
